From PubChem BioAssay (EPA / NIEHS)
Active and inactive are the calls of the source. How the source made its calls: active means hit-call score of the fitted dose curve at least 0.9, where 1 is the maximum; inactive means score below 0.9.

read-out: Transforming Growth Factor (TGFA), TGFA (gene 7039); test: LTEA_HepaRG_TGFA: Life Technologies and Expression Analysis (LTEA) Assay for Transforming Growth Factor (TGFA) using HepaRG (AID 2283532); settings: mRNA level, 48 h; actives raise or lower the signal
Method: LTEA_HepaRG is a cell based, multiplexed-readout assay that uses HepaRG, a human liver cell line, with measurements taken at 48 hours after chemical dosing on a 96-well plate.LTEA_HepaRG_TGFA is one of 102 assay component(s) measured in the LTEA HepaRG cell culture assay. It is a marker of Cell proliferation, survival, death.Data from the assay component LTEA_HepaRG_TGFA was analyzed into 1 endpoint. This assay endpoint, LTEA_HepaRG_TGFA, was analyzed with bidirectional fitting relative to DMSO as the negative control and baseline of activity. Using a type of inducible reporter, measures of mRNA induction for gain or loss-of-signal activity can be used to understand regulation of transcription factor activity. To generalize the intended target to other relatable targets, this assay endpoint is annotated to the growth factor intended target family, where the subfamily is EGF-like domain.
A total of 1060 chemcials from the ToxCast library were tested in eight-point concentration-response experiments. Cell culture and cytotoxicity assays were conducted at Thermo Fisher Scientific's Custom Services facility (Madison, WI). A single lot of human HepaRG cells (Thermo Fisher Scientific, Frederick, MD) was used for the cell culture experiments. 96-well format collagen type I coated plates of human HepaRG cells were prepared using established methods. Briefly, cryopreserved HepaRG cells were thawed, plated at a density of approximately 100,000 cells/well in HepaRG Thaw, Plate, and General Purpose media (HPRG770, Thermo Fisher Scientific), and incubated for 48 hours. 0.5% DMSO was selected as vehicle control to balance the requisite need of DMSO in HepaRG cultures to maintain differentiation (for example, baseline metabolism, proportions of hepatocytes vs. cholangiocytes), while enabling further hepatic receptor pathway activation (for example, PXR and CAR) in response to chemical exposure. 48 hours after plating, the culture medium was replaced with HepaRG Serum-Free Incudtion Media. Cells were exposed to each test chemical in duplicate and maintained in CO2 incubators for another 48 hours. Chemical plates were thawed to room temperature and 200x concentrations of treatment groups were prepared. 8-point conentration-reponse curves were made with the highest exposure at 100 uM, followed by half-log dilutions, all in 0.5% DMSO. Each test plate contained variouse controls, induction positive controls (1mM phenobarbital), cytotoxicity positive controls ([…] aflatoxin B1), vehicle controls (0.5% DMSO), and total lysis controls (0.5% DMSO). Cell morphology images were taken using an Essen IncuCyte FLR automated microscope, with six 96-well plates imaged in about 24 minutes. Images were captured and exported and JPEG files. Spent culture media was transfered to black-well plates for the LDH assay, and remaining media was sorted at -80 C for later use. Cells were treated with RLT buffer and frozen until shipped for gene expression analysis. Total RNA was isolated from the cell suspension in 75 uL of Buffer RLT (Qiagen, Germantown, MD 20874) by Quintiles/Expression Analysis (Durham, NC) using a custom isolation procedure. Total RNA from each plate well was transferred to a preamplification plate. Fluidigm's 96.96 Dynamic ArrayTM (Fluidigm, Amsterdam, the Netherlands) technology was used for gene expression analyses by quantitative reverse transcription polymerase chain reaction (qRT-PCR, performed by Quintiles/Expression Analysis, Durham, NC)89. Standard TaqManTM Assays (Applied Biosystems/ThermoFisher Scientific, Foster City, CA) were used to assess the expression of 93 genes selected based on their selectivity and sensitivity to important hepatic receptors known to be modulated by environmental chemicals; importance in human hepatocyte functionality; and hepatotoxicity. […]

Row | SMILES | outcome | AC50
1 | Cc1c(C(=O)O)c(O)cc2c1C(=O)c1c(O)c([C@@H]3O[C@H](CO)[C@@H](O)[C@H](O)[C@H]3O)c(O)c(O)c1C2=O | inactive | 
2 | CN1CCCC1=O | inactive | 
3 | Cc1nc(-c2ccc3c(c2)CCN(CCC2CCC(NC(=O)/C=C/c4ccc(F)cc4)CC2)CC3)no1 (stereo not given) | inactive | 
4 | O=C(O)Cc1ccccc1Nc1c(Cl)cccc1Cl | inactive | 
5 | Cc1cccc(Nc2cc(Cl)nc(SCC(=O)O)n2)c1C | inactive | 
6 | CCNc1cccc(C)c1 | inactive | 
7 | Cc1cccc([N+](=O)[O-])c1C | inactive | 
8 | Cc1ccc2ncccc2c1 | inactive | 
9 | CCCCCCCCCCCC(=O)OC | inactive | 
10 | Cc1nc(C)nc(N2C[C@@H](C)N(c3ccnc([C@@H](C)O)n3)[C@@H](C)C2)n1 | inactive | 
11 | CCCCOC(=O)CCCCCCCCC(=O)OCCCC | inactive | 
12 | Cc1cc(=O)[nH]c(=S)[nH]1 | inactive | 
13 | Cc1oc(-c2ccccc2)nc1CCOc1cccc2c1ccn2CCC(=O)O |  | 50 µM (active)
14 | COCCOCCOC |  | 1.21 µM (active)
15 | Cc1cccc(C)c1O | inactive | 
16 | CNCc1cc(F)ccc1Oc1ccc(Cl)c(Cl)c1 | inactive | 
17 | CCCCN(CCCC)CCCC | inactive | 
18 | CC1=C(/C=C/C(C)=C/C=C/C(C)=C/CO)C(C)(C)CCC1 | inactive | 
19 | CCCCCCOCCO | inactive | 
20 | CCOc1ccc2c(c1)C(C)=CC(C)(C)N2 | inactive | 

Row | SMILES | outcome | AC50
21 | CNC(=O)[C@H]1O[C@@H](n2cnc3c(NCc4cc(Cl)ccc4OCc4cc(C)no4)ncnc32)[C@H](O)[C@@H]1N | inactive | 
22 | O=c1[nH]cc(F)c(=O)[nH]1 | inactive | 
23 | COCCOC[C@H](CC1(C(=O)NC2CCC(C(=O)O)CC2)CCCC1)C(=O)Oc1ccc2c(c1)CCC2 (stereo not given in full) | inactive | 
24 | Cc1ccc(C)c(C)c1 | inactive | 
25 | CCCCCCCCCCCCCCCC | inactive | 
26 | Oc1ccc2ccccc2c1N=Nc1ccccc1 | inactive | 
27 | CCCc1cc(=O)[nH]c(=S)[nH]1 | inactive | 
28 | COc1cc(S(=O)(=O)O)c(C)cc1N=Nc1c(O)ccc2cc(S(=O)(=O)O)ccc12 | inactive | 
29 | C[C@]12C=CC(=O)C=C1CC[C@@H]1[C@@H]2C(=O)C[C@@]2(C)[C@H]1CC[C@]2(O)C(=O)CO | inactive | 
30 | O=C(O)CCCCC(=O)O | inactive | 
31 | O=[N+]([O-])C(CO)(CO)CO | inactive | 
32 | NS(=O)(=O)c1cc2c(cc1Cl)NCNS2(=O)=O | inactive | 
33 | NC(=O)Cn1c(=O)cc(CCN2CCN(c3nccc4sccc34)CC2)c2ccc(F)cc21 | inactive | 
34 | C[Si]1(C)O[Si](C)(C)O[Si](C)(C)O[Si](C)(C)O1 | inactive | 
35 | CC(=O)Oc1ccccc1C(=O)O | inactive | 
36 | CC(=O)OCCOCCOCCOC(C)=O | inactive | 
37 | Cc1ccc(C)c(O)c1C | inactive | 
38 | COc1ccc2c(c1)c(CC(=O)O)c(C)n2C(=O)c1ccc(Cl)cc1 | inactive | 
39 | Nc1ccc(S(=O)(=O)c2ccc(N)cc2)cc1 | inactive | 
40 | Cc1ccccc1Cl | inactive | 
